Measured values: PubChem BioAssay
Calls of active or inactive are those of the source.

Tests used:
[1] = system: Plasmodium falciparum Sir2 (PF13_0152, Sir2A); assay: Plasmodium falciparum Sir2A binding compounds – biochemical, small-molecule microarray, 635 nm fluorescence, primary screen (AID 1098); conditions: fluorescence 635 nm, higher = more signal;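 also: score merges spot fluorescence intensity with its signal-to-noise ratio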
[2] = probe aDKK1 binding to arrayed compounds – biochemical, biotinylated probe, 635/667 nm fluorescence, primary screen (AID 1099); conditions: small-molecule microarray, higher = more signal;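 also: score merges 667nm spot fluorescence with signal to noise across triplicate slides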
[3] = probe aCHRDL2 binding to arrayed compounds – biochemical, biotinylated probe, 635/667 nm fluorescence, primary screen (AID 1100); conditions: small-molecule microarray, higher = more signal
[4] = change in splice reporter luminescence, either direction, cell-based, HEK293, spliceosome inhibition project, primary screen (AID 1101); conditions: HEK293 splicing luciferase reporter, 24 h, higher = more signal, called active from +8 up or from −8 down;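 also: HEK293 cells carrying a splicing-competent luciferase reporter gene; test concentration not given here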
[5] = target: Fibroblast growth factor 10 (Homo sapiens) (UniProt O15520); assay: compounds binding fibroblast growth factor 10 – biochemical, small-molecule microarray, 635 nm fluorescence, primary screen (AID 1102); conditions: FGF10 binding, fluorescence 635 nm, higher = more signal
Chain of Fibroblast growth factor 10 (Homo sapiens) (O15520 whole entry, looked up): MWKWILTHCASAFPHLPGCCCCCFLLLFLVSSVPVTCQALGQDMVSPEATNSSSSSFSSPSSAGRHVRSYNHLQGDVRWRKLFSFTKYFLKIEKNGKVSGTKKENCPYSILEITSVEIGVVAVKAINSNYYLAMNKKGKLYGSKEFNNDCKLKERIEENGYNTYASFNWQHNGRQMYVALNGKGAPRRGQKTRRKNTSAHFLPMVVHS

[6] = system: glycogen synthase kinase-3 (GSK3A per assay name; protocol says GSK3B); assay: compounds binding glycogen synthase kinase-3 – biochemical, small-molecule microarray, 635 nm fluorescence, GSK3A, primary screen (AID 1103); conditions: fluorescence 635 nm, higher = more signal; also: the record names both GSK3A and GSK3B
[7] = target: Epidermal growth factor receptor (Homo sapiens) (UniProt P00533); assay: compounds binding epidermal growth factor receptor – biochemical, small-molecule microarray, 635 nm fluorescence, primary screen (AID 1104); conditions: EGFR binding, higher = more signal;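 also: score merges 667 nm emission intensity with spot signal to noise over triplicate slides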
Chain of Epidermal growth factor receptor (Homo sapiens) (P00533 whole entry, looked up): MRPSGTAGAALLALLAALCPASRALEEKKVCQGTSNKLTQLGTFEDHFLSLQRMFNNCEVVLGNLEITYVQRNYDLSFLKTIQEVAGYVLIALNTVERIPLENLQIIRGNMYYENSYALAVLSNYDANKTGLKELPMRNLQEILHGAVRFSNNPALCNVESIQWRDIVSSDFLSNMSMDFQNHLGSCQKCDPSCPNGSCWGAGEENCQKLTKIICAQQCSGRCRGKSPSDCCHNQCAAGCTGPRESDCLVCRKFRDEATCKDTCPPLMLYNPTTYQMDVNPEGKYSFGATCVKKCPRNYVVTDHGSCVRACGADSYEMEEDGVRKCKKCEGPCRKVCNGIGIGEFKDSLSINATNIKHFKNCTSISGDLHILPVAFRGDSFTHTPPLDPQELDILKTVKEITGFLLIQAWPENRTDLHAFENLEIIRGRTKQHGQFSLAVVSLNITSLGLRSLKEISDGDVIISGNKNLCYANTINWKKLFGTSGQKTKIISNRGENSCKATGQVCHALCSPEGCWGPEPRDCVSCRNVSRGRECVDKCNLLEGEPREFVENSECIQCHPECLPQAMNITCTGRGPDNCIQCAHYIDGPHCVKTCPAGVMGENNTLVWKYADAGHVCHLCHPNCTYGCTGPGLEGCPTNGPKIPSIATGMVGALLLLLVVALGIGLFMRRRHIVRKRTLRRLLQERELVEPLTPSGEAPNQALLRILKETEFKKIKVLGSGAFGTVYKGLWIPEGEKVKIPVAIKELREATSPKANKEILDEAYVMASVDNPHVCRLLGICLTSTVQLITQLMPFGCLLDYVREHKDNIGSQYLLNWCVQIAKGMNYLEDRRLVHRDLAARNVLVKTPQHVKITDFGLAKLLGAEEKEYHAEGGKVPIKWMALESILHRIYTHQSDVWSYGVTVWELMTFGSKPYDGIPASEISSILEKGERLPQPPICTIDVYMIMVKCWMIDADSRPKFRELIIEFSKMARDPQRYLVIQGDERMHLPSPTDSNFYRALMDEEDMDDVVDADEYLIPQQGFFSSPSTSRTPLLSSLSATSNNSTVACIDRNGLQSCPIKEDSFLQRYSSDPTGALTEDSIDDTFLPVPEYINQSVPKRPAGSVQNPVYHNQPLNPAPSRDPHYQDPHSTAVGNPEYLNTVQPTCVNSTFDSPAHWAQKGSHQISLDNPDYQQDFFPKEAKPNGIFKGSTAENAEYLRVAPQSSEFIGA

[8] = target: Follistatin-related protein 3 (Homo sapiens) (UniProt O95633); assay: compounds binding follistatin-related protein 3 – biochemical, small-molecule microarray, 635 nm fluorescence, primary screen (AID 1105); conditions: FSTL3 binding, higher = more signal;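 also: score merges emission near 667 nm and signal to noise per printed spot across three slides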
Chain of Follistatin-related protein 3 (Homo sapiens) (O95633 whole entry, looked up): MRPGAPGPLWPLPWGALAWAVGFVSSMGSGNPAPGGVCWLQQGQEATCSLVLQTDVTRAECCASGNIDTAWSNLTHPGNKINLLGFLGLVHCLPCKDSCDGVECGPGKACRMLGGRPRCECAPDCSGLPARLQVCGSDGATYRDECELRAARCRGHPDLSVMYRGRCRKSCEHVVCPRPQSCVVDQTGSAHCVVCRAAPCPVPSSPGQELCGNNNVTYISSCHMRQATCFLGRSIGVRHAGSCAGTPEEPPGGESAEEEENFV

[9] = target: Dickkopf-related protein 1 (Homo sapiens) (UniProt O94907); assay: small molecules binding DKK1 protein – biochemical, small-molecule microarray, 635 nm fluorescence scan, primary screen (AID 1106); conditions: higher = more signal;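 also: score merges emission near 667 nm with signal to noise over three replicate slides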
Chain of Dickkopf-related protein 1 (Homo sapiens) (O94907 whole entry, looked up): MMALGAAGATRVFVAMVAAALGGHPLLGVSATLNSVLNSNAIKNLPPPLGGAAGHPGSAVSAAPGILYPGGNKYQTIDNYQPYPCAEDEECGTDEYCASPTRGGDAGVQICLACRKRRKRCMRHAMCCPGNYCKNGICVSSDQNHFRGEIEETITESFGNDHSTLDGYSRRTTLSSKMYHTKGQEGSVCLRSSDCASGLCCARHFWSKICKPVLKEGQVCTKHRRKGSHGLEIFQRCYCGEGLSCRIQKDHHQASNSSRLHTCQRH

[10] = system: Inhibin beta A chain (activin A); assay: small molecules binding activin A – biochemical, small-molecule microarray, 635 nm fluorescence scan, primary screen (AID 1107); conditions: INHBA, higher = more signal;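 also: mouse activin A protein probed at 4.33 µg/mL on printed slides; score merges bound-protein fluorescence near 667 nm with spot signal-to-noise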
[11] = system: Human papillomavirus type 1a protein E7 (residues 44-93); assay: small molecules binding HPV E7 44-93 – biochemical, small-molecule microarray, residues 44-93, 635 nm fluorescence, primary screen (AID 1108); conditions: fluorescence 635 nm, higher = more signal;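 also: E7 fragment applied at 1 µg/mL in TBST for 1 h at 4 C; score combines spot fluorescence with its signal to noise ratio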
[12] = hepatitis C replication reporter changes, two-sided – Huh7 cells, luciferase reporter, HCV replication inhibitor project, primary screen (AID 1109); conditions: Huh7 HCV replicon luciferase reporter, 48 h; higher = more signal;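 also: huh7 hepatoma cells harbouring a luciferase neomycin HCV replicon reporter; luciferase luminescence as measure of HCV replicon replication; test concentration not given here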
[13] = target: Left-right determination factor 2 (Homo sapiens) (UniProt O00292); assay: small molecules binding LEFTY2 protein – biochemical, small-molecule microarray, 635 nm fluorescence scan, primary screen (AID 1110); conditions: higher = more signal
Chain of Left-right determination factor 2 (Homo sapiens) (O00292 whole entry, looked up): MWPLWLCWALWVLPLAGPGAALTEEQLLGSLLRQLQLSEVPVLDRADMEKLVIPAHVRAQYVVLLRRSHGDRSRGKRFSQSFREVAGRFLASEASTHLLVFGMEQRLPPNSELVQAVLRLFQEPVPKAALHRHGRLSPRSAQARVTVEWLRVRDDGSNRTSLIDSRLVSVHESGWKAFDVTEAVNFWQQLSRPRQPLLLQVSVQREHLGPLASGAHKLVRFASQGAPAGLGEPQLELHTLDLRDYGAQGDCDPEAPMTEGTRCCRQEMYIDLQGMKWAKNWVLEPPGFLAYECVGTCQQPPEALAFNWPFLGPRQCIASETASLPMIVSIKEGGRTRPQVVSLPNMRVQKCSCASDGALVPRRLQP

[14] = target: Calmodulin-1 (Homo sapiens) (UniProt P0DP23); assay: small molecules binding calmodulin-1 with EGTA – biochemical, small-molecule microarray, Cy5-labelled CALM1, profiling panel (AID 1111); conditions: Cy5-CALM1 binding fluorescence, higher = more signal;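 also: labelled calmodulin applied in Tris saline Tween buffer holding calcium plus EGTA and DTT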
[15] = target: Calmodulin-1 (Homo sapiens) (UniProt P0DP23); assay: small molecules binding Ca-loaded calmodulin-1 – biochemical, small-molecule microarray, Cy5-labelled CALM1, plus calcium, artefact control for SMM control-protein annotation, profiling panel (AID 1112); conditions: Cy5-CALM1 binding fluorescence, higher = more signal;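 also: score merges spot fluorescence with signal to noise from triplicate slides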
[16] = probe aWnt5a binding to arrayed compounds – biochemical, biotinylated probe, 635/667 nm fluorescence, primary screen (AID 1113); conditions: small-molecule microarray, higher = more signal;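 also: score merges 667 nm fluorescence intensity with signal-to-noise per printed feature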
[17] = probe aShh binding to arrayed compounds – biochemical, biotinylated probe, 635/667 nm fluorescence, primary screen (AID 1114); conditions: small-molecule microarray, higher = more signal;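 also: probe is biotin-labelled aShh protein from a stem cell growth factor screen; measures binding of labelled protein to compounds printed on the slide; score merges feature fluorescence at 667 nm with signal-to-noise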
[18] = probe aNog binding to arrayed compounds – biochemical, biotinylated probe, 635/667 nm fluorescence, primary screen (AID 1115); conditions: small-molecule microarray, higher = more signal;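 also: probe is biotinylated aNog protein used at 0.15 µg/mL for 1 h at 4 C; z-score combines 667 nm fluorescence of each spot with its signal to noise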
[19] = target: Torsin-1A-interacting protein 1 (Homo sapiens) (UniProt Q5JTV8); assay: compound microarray binding of lysate hLAP1 – cell lysate, small-molecule microarray, COS7 lysate, 635/667 nm fluorescence, primary screen (AID 1116); conditions: 635 nm fluorescence, higher = more signal
Chain of Torsin-1A-interacting protein 1 (Homo sapiens) (Q5JTV8 whole entry, looked up): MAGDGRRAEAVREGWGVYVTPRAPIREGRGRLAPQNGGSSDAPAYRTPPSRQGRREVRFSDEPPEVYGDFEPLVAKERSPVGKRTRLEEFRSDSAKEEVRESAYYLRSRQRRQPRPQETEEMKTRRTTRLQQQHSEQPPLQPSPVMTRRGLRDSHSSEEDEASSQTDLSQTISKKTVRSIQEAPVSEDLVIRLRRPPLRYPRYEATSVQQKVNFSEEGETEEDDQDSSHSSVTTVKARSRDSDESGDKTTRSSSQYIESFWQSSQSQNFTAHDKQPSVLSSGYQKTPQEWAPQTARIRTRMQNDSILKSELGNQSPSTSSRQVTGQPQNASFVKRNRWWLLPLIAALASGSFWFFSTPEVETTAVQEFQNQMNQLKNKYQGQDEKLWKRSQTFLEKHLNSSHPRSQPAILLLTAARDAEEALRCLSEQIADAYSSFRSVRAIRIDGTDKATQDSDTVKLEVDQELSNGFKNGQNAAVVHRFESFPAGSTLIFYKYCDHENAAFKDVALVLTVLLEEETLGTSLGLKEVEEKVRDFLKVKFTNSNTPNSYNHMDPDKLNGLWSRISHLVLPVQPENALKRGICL

[20] = target: Alpha-bungarotoxin (Bungarus multicinctus) (UniProt P60615); assay: compounds binding labelled alpha-BTX control protein – biochemical, small-molecule microarray, Alexa647 label, 635/667 nm fluorescence, artefact control for SMM control protein annotation, profiling panel (AID 1117); conditions: alpha-BTX-A647 binding fluorescence, higher = more signal
Chain of Alpha-bungarotoxin (Bungarus multicinctus) (P60615 whole entry, looked up): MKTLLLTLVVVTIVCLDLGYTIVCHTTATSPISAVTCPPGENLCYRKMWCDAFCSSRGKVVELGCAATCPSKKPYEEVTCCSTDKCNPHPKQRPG

Structure (SMILES)	composite z-score [1]	composite z-score [2]	composite z-score [3]	z-score [4]	composite z-score [5]	composite z-score [6]	composite z-score [7]	composite z-score [8]	composite z-score [9]	composite z-score [10]	composite z-score [11]	z-score [12]	composite z-score [13]	composite z-score [14]	composite z-score [15]	composite z-score [16]	composite z-score [17]	composite z-score [18]	composite z-score [19]	composite z-score [20]
C=CCOC(=O)[C@@H]1[C@H]2C(=O)O[C@H](c3ccccc3)[C@H](c3ccccc3)N2[C@H](c2ccc(OCCOC(=O)[C@H]3C[C@H]4C(=O)N[C@@H](CC(C)C)C(=O)N4[C@H]3c3cccc(OCCO)c3)cc2)[C@@]12C(=O)Nc1ccc(I)cc12	1.41	0.169	-0.135	-0.835 (inactive)	1.23	1.32	0.694	1.25	0.836	0.255	1.44	-1.34	0.697	0.896	0.163	-0.0721	0.337	0.0852	0.921	2.52
C=CCC(OC(C)=O)[C@@H]1[C@@H](N(Cc2ccc(-c3ccccc3)cc2)C(=O)c2ccc(C)cc2)c2cc(OCCCO)ccc2N1C(=O)c1ccc2ccccc2n1 (stereo not given in full)	-0.124	-0.053	0.529	-1.84 (inactive)	-0.0241	-0.609	-0.236	-0.374	-0.144	1.39	-0.6	-0.41	0.755	-0.248	0.24	-0.14	-0.181	0.496	0.234	-0.0983
O[C@@H](Cc1ccccc1)[C@@H](/C=C/c1ccccc1)NCc1ccccc1Br	-1.01	0.151	1.16	0.761 (inactive)	-1.98	-1.45	-1.37	-2.06	-1.42	0.52	-1.16	-1.38	-1.56	-0.793	-0.43	-0.109	-0.17	-0.445	-0.962	-0.869
C=CCOC(=O)[C@H]1[C@@H]2C(=O)O[C@@H](c3ccccc3)[C@@H](c3ccccc3)N2[C@@H](c2ccc(OCCOC(=O)[C@H]3C[C@H]4C(=O)N[C@@H](CCCC[N+](C)(C)C)C(=O)N4[C@H]3c3ccc(O)cc3)cc2)[C@]12C(=O)Nc1ccccc12	1.63	-0.194	-0.135	-1.08 (inactive)	0.507	-0.112	-0.229	0.563	0.387	-0.196	0.411	-0.581	-0.196	-0.217	-0.687	-0.148	0.0469	-0.32	0.569	0.717
COc1ccc([Si](C)(C)[C@@H]2[C@@H](CCO)O[C@]3(C(=O)N(Cc4ccccc4)c4ccc(N(C=O)c5ccccc5)cc43)[C@H]2C)cc1	0.622	-0.185	-0.025	-1.1 (inactive)	0.454	-0.141	0.012	-0.0895	0.169	0.328	-0.736	-4.14	0.391	0.194	0.841	-0.117	0.0684	-0.0036	0.301	-0.525
O=C1OCC=C[C@H]2OC34C=CCN(CCN5CCOCC5)C(=O)[C@H]3N(CCCCCCO)C(=O)[C@@H]4[C@@H]12 (stereo not given in full)	1.18	-0.148	0.251	0.364 (inactive)	-0.231	-0.162	-0.0057	0.376	0.0105	1.35	-0.139	-0.413	-0.207	-0.238	-0.695	-0.176	-0.0904	0.0395	1.37	0.0977
